Where “and” joins values, the source holds several entries; their conditions need not be identical. Identical values can stand only once.
What was measured:
Experiment in all cases: growth inhibition (% activity, log2 RLU normalised to DMSO / staurosporine); higher = more growth inhibition
Conditions in all cases: 33 µM
DIPGX29 = test system: DIPGX29 (H3.3 K27M diffuse intrinsic pontine glioma line)
Summary of the method: (§1)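 In triplicate, pHGG cell lines and H9-derived neural stem cells were treated for 7 days at 37 °C, 5% CO2 with approved drugs at a single final concentration of about 33 μM, added by pin tool. CellTiter-Glo luminescence, after log2 transformation, was normalised on each plate to % activity between solvent and positive control wells. Growth inhibition is reported as the median across replicates.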

DIPGX37 = test system: DIPGX37 (H3.3 K27M diffuse intrinsic pontine glioma line)
Summary of the method: as §1

DIPGX7 = test system: DIPGX7 (H3.3 K27M diffuse intrinsic pontine glioma line)
Summary of the method: as §1

DIPGX9 = test system: DIPGX9 (diffuse intrinsic pontine glioma line)
Summary of the method: as §1

HGGX39 = test system: HGGX39 (paediatric high-grade glioma line)
Summary of the method: as §1

HGGX6 = test system: HGGX6 (H3.3 G34R paediatric high-grade glioma line)
Summary of the method: as §1

HNSC = test system: HNSC
Summary of the method: as §1

SUDIPGIV = test system: SUDIPGIV (diffuse intrinsic pontine glioma line)
Summary of the method: as §1

SUDIPGVI = test system: SUDIPGVI (diffuse intrinsic pontine glioma line)
Summary of the method: as §1

SUDIPGXIII = test system: SUDIPGXIII (diffuse intrinsic pontine glioma line)
Summary of the method: as §1

Structure (SMILES) | growth inhibition (DIPGX29) | growth inhibition (DIPGX37) | growth inhibition (DIPGX7) | growth inhibition (DIPGX9) | growth inhibition (HGGX39) | growth inhibition (HGGX6) | growth inhibition (HNSC) | growth inhibition (SUDIPGIV) | growth inhibition (SUDIPGVI) | growth inhibition (SUDIPGXIII)
CCCc1nc(C(C)(C)O)c(C(=O)OCc2oc(=O)oc2C)n1Cc1ccc(-c2ccccc2-c2nnn[nH]2)cc1 | -1% | 0.0168% | -0.622% | 0.493% | -1.5% | -3.62% | 12.4% | -1.28% | -2.12% | -2.02%
O=NO | 0.973% | 1.57% | -0.944% | 0.322% | 0.656% | 1.76% | -0.386% | -0.178% | 1.15% | -0.00307%
O=C(O)c1cn(C2CC2)c2cc(N3CCNCC3)c(F)cc2c1=O | -1.96% | -2.35% | -2.23% | -1.26% | -1.56% | -1.82% | -1.04% | -1.7% | -2.88% | -1.57%
Cc1c(C(=O)NN2CCCCC2)nn(-c2ccc(Cl)cc2Cl)c1-c1ccc(Cl)cc1 | -2.71% | -0.227% | 1.25% | -0.743% | -1.14% | -2.08% | 11.7% | -1.46% | -7.47% | 3.18%
CNCC[C@@H](Oc1ccccc1C)c1ccccc1 | 1.02% | 2.33% | 2.36% | 0.537% | 2.58% | -1.18% | 8.5% | 3.36% | 4.57% | 1.41%
CNC(=O)c1ccc(N2C(=S)N(c3ccc(C#N)c(C(F)(F)F)c3)C(=O)C2(C)C)cc1F | 0.905% | -0.457% | 1.36% | 1.43% | 6.4% | 1.33% | 4.97% | 1.84% | -1.51% | 1.86%
CNCC[C@H](Oc1cccc2ccccc12)c1cccs1 | 3.5% | 4.35% | 4.07% | 2.42% | 5.92% | 4.8% | 16.9% | 2.42% | 4.44% | -1.12%
Cc1cn(C2C=CC(CO)O2)c(=O)[nH]c1=O (stereo not given) | 0.293% | -1.7% | -0.477% | 0.481% | -0.264% | -0.492% | 1.41% | -1.27% | 1% | 0.705%
CCCOc1ccc2[nH]c(NC(=O)OC)nc2c1 | 6.12% | 5.82% | 6.31% | 9.95% | 7.33% | 9.96% | 66.6% | 11.4% | -1.9% | 3.23%
COc1nc(N)nc2c1ncn2[C@@H]1O[C@H](CO)[C@@H](O)[C@@H]1O | -0.0296% | -1.39% | -1.6% | 1.18% | 2.74% | 1% | -1.01% | 0.63% | 0.545% | -2.52%
c1cc(CN2CCCNCCNCCCNCC2)ccc1CN1CCCNCCNCCCNCC1 | 1.86% | 3.43% | 1.65% | 2.55% | 4.18% | 5.37% | 11.8% | 12.5% | 5.04% | 3.18%
NNC(=O)c1ccncc1 | 3.87% | -2.25% | 1.93% | 0.954% | 0.333% | -0.478% | 44.1% | 3.88% | -2.88% | -0.311%
CN(C)CCCN1c2ccccc2CCc2ccc(Cl)cc21 | 0.798% | 0.768% | 0.947% | 2.88% | 7.81% | 0.658% | 8.46% | 7.66% | 3.07% | 3.28%
CCC[C@@H]1C[C@@H](C(=O)N[C@@H]([C@H]2O[C@H](SC)[C@H](O)[C@@H](O)[C@H]2O)[C@H](C)Cl)N(C)C1 | 1.54% and 0.31% | 0.378% and 0.388% | 2.54% and -0.297% | -0.222% and -0.00863% | 1.92% and 0.31% | 0.389% and -3.2% | 3.24% and 18.2% | 2.02% and 2.11% | 2.1% and -0.349% | -1.04% and -3.03%
NC(=O)OCC(COC(N)=O)c1ccccc1 | 1.09% | 2.98% | 1.52% | 0.912% | 0.666% | 0.329% | 2.74% | 0.15% | 2.19% | 1.32%
CO/N=C(\C(=O)N[C@@H]1C(=O)N2C(C(=O)OCOC(=O)C(C)(C)C)=C(/C=C\c3scnc3C)CS[C@H]12)c1csc(N)n1 | -0.112% | 1.84% | 0.192% | -1.35% | 1.82% | -1.1% | 0.492% | 0.557% | 0.818% | -0.304%
NC(=O)c1cn(Cc2c(F)cccc2F)nn1 | -1.15% | -0.27% | -2% | -1.13% | -1.24% | -1.04% | -2.69% | -1.85% | -0.117% | 0.834%
CCCCC(CC)CN=C(N)N=C(N)NCCCCCCNC(N)=NC(N)=NCC(CC)CCCC (stereo not given) | 57.1% | 60.6% | 58.2% | 57.3% | 58.4% | 59.5% | 67.8% | 59.4% | 60.2% | 69.8%
CCCCOc1cc(C(=O)NCCN(CC)CC)c2ccccc2n1 | 8.77% | 4.81% | 9.69% | 3.99% | 6.11% | 5.06% | 13.1% | 2.91% | 3.16% | 1.33%

Structure (SMILES) | growth inhibition (DIPGX29) | growth inhibition (DIPGX37) | growth inhibition (DIPGX7) | growth inhibition (DIPGX9) | growth inhibition (HGGX39) | growth inhibition (HGGX6) | growth inhibition (HNSC) | growth inhibition (SUDIPGIV) | growth inhibition (SUDIPGVI) | growth inhibition (SUDIPGXIII)
COC(c1ccccc1)(c1ccccc1)[C@H](Oc1nc(C)cc(C)n1)C(=O)O | 1.89% | 2.75% | 1.17% | 0.496% | 2.43% | 1.67% | 1.25% | -2.2% | 2.3% | -15.1%
Nc1ccn(C[C@@H](CO)OCP(=O)(O)O)c(=O)n1 | 1.21% | 2.43% | 1.32% | 1.05% | -0.556% | -0.434% | 3.12% | 2.09% | 1.15% | 1.19%
Cc1oncc1C(=O)Nc1ccc(C(F)(F)F)cc1 | 12% | 9.13% | 10.1% | 22.6% | 24.2% | 9.78% | 55.7% | 28.2% | 1.33% | 2.78%
O=C(NC(Cc1cc(=O)[nH]c2ccccc12)C(=O)O)c1ccc(Cl)cc1 (stereo not given) | 0.575% | 0.0807% | -1.26% | 0.987% | 0.192% | 0.202% | -1.11% | -0.753% | 0.645% | 0.24%
NC(=O)N1c2ccccc2C=Cc2ccccc21 | -0.706% | 3.98% | 0.653% | 1.56% | 1.28% | 0.945% | 2.65% | 0.457% | 1.8% | -0.0848%
CO[C@H]1/C=C/O[C@@]2(C)Oc3c(C)c(O)c4c(O)c(c(/C=N/N5CCN(C6CCCC6)CC5)c(O)c4c3C2=O)NC(=O)/C(C)=C\C=C\[C@H](C)[C@H](O)[C@@H](C)[C@@H](O)[C@@H](C)[C@H](OC(C)=O)[C@@H]1C | 1.87% | 1.82% | 1.73% | 2.34% | 2.99% | 2.94% | 0.219% | -0.888% | 1.12% | 0.627%
N=C(N)N | -0.83% | 2.64% | 1.54% | 0.0493% | 0.625% | -0.897% | 7.78% | 1.72% | -0.000495% | -1.47%
C#Cc1cccc(Nc2ncnc3cc(OCCOC)c(OCCOC)cc23)c1 | 4.75% | 0.211% | 3.55% | 2.64% | 5.69% | 6.15% | 20.9% | -5.33% | 3.91% | 1.17%
CCOC(=O)C1=C(C)NC(C)=C(C(=O)OC)C1c1cccc([N+](=O)[O-])c1 (stereo not given) | -2.41% | 0.972% | 1.75% | -2.12% | 0.389% | -2.9% | 37.3% | -0.292% | -8.45% | 2.39%
N=C(N)NCCC[C@H](N)C(=O)O | -2.37% | 0.109% | 0.302% | -2.03% | -0.487% | -4.08% | 2.28% | -1.68% | -2% | -0.232%
CNC(=C[N+](=O)[O-])NCCSCc1ccc(CN(C)C)o1 | 2.69% | 2.65% | 5.27% | 2.2% | 4.25% | 0.922% | 9.82% | 1.43% | 1.91% | -0.737%
Nc1nc2[nH]cnc2c(=S)[nH]1 | 23.3% | 12.5% | 5.75% | 17.2% | 25% | 18.7% | 63.7% | 42.5% | -1.02% | 2.55%
Clc1ccc(CSC(Cn2ccnc2)c2ccc(Cl)cc2Cl)cc1 (stereo not given) | 3.26% | -0.102% | 3.59% | 1.99% | 11.1% | 8.31% | 9.42% | 16.1% | 3.55% | 10.8%
CC[C@H](C)C(=O)O[C@H]1CCC=C2C=C[C@H](C)[C@H](CC[C@@H]3C[C@@H](O)CC(=O)O3)[C@H]21 | 3.29% | -2.48% | 9.34% | 3.1% | 21.1% | 12.9% | 47.3% | 15.3% | -4.05% | 28.8%
Cc1cc(=O)n(-c2ccccc2)n1C | -0.731% | -0.447% | -1.9% | 0.213% | -0.272% | -0.826% | -1.87% | 0.134% | 0.115% | 0.666%
Nc1ncnc2c1ncn2[C@@H]1O[C@H](COP(=O)(O)OP(=O)(O)OP(=O)(O)O)[C@@H](O)[C@H]1O | 1.45% | 3.53% | 0.965% | 2.77% | 1.53% | 2.37% | 1.17% | 0.305% | 3.67% | 1.19%
CC(C)c1c(C(=O)Nc2ccccc2)c(-c2ccccc2)c(-c2ccc(F)cc2)n1CC[C@@H](O)C[C@@H](O)CC(=O)O | 16.8% | -10% | 21.8% | 7.54% | 42.1% | 23% | 65.6% | 32.1% | -0.629% | 39.2%
Cc1cccc(N(C)C(=S)Oc2ccc3ccccc3c2)c1 | -3.14% | -1.11% | -2.16% | -2.01% | -1.4% | -3.78% | -3.49% | -3.02% | -3.26% | 0.248%
Cc1ccc(-n2[nH]c(C)c(N=Nc3cccc(-c4cccc(C(=O)O)c4)c3O)c2=O)cc1C | -2.95% | -1.98% | 0.213% | -1.59% | -1.34% | -2.27% | 13.7% | -2.64% | -2.5% | 1.95%
